Results reported in PubChem BioAssay AID1568 (National Center for Advancing Translational Sciences (NCATS), 2009).
Results filed as inconclusive are left out. A call without a number means that no potency is given here. Activity calls are given as the source filed them. Calls follow the shape of the dose curve; as a rule, active = well fitted curve in the direction sought with a large enough effect; inconclusive = small, poorly fitted or top-dose-only effect, or effect the other way, or another doubt; inactive = no such curve, though single readings can be large or run the other way.

assay: Cell Viability Secondary Assay to Characterize qHTS Inhibitors of the Interaction of Thyroid Hormone Receptor and Steroid Receptor Coregulator 2; conditions: cell viability counter-screen, qHTS titration; series mostly up to 29.9 µM
Procedure, shortened: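 WRO human follicular thyroid carcinoma cells stably expressing TRbeta and a TRE-luciferase reporter, treated with compounds plus 100nM T3 (final) for 16 h at 37 C. Viability read as ATP content by CellTiter-Glo luminescence.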

Row | SMILES | Potency
1 | COc1cc(C(c2c(C)[nH][nH]c2=O)c2c(C)[nH][nH]c2=O)ccc1OC(=O)c1cccc(C)c1 | inactive
2 | CC(=O)c1cccc(NC(=O)COC(=O)c2ccc(S(C)(=O)=O)c([N+](=O)[O-])c2)c1 | inactive
3 | Nc1cccnc1Sc1cc(Cl)c(Cl)cc1Cl | inactive
4 | Cc1[nH][nH]c(=O)c1C(c1ccc(-c2ccccc2C(=O)O)o1)c1c(C)[nH][nH]c1=O | inactive
5 | Cc1cc2c(NC(=O)Nc3ccccc3)cccc2nn1 | inactive
6 | Oc1ccc2ccccc2c1/C=N/c1nccs1 | inactive
7 | COc1ccc(C(=O)Oc2ccc(C(c3c(C)[nH][nH]c3=O)c3c(C)[nH][nH]c3=O)cc2OC)cc1 | inactive
8 | C=CCNC(=O)/C(C#N)=C\c1cc(Cl)c(OCC)c(OC)c1 | inactive
9 | Cc1cc2ccccc2n1CCNC(=O)C(C)Oc1ccccc1 (stereo not drawn) | inactive
10 | CN(C)c1cc(Cl)c2nonc2c1N | inactive
11 | Nc1cc(-c2ccncc2)c[nH]c1=O | inactive
12 | Cc1cc(C)cc(OCC(=O)NCCc2nc3ccccc3[nH]2)c1 | inactive
13 | COc1ccc2c(c1)-c1nc(/N=C/c3c(O)ccc4ccccc34)sc1CC2 | inactive
14 | CN1CCc2ccc3c4c2[C@]1(C)Cc1cccc(c1-4)OCO3 | 8.91 µM (active)
15 | COc1ccc(CN2C(=O)Cc3c2nc(N)c2c(N)nc(N4CCCCC4)c(C#N)c32)cc1 | inactive
16 | C=CC(=O)OCCOc1ccccc1 | inactive
17 | Oc1ccc2ccccc2c1/C=N/c1nc2c(s1)CCCC2 | inactive
18 | CCOC(=O)C(NC(=O)Nc1ccc(O)cc1)(c1ccccc1)C(F)(F)F (stereo not drawn) | inactive
